# Experimental data: PubChem BioAssay (EPA / NIEHS)
# Where “and” joins values, the source holds several entries; their conditions need not be identical. Equal values may be shown once. Inconclusive results are not listed. Calls of active or inactive are those of the source. How the source made its calls, unless noted: active means hit-call score of the fitted dose curve at least 0.9, where 1 is the maximum; inactive means score below 0.9.
# What was measured:
# [1] = molecular target: Glucocorticoid receptor (Homo sapiens) (UniProt P04150); assay: ATG_GR_TRANS: Attagene TRANS-FACTORIAL HepG2 Assay for human Glucocorticoid Receptor (GR) (AID 2282978; active means hit-call score of the fitted dose curve at least 0.9, where 1 is the maximum;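 further: activators score as hits since higher reporter transcript over DMSO is fitted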); details: HepG2 Attagene TRANS GR reporter, mRNA transcription
# In short: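 Fluorescent capillary-electrophoresis quantitation of reporter mRNA is the readout, taken 24 h after dosing human HepG2 cells carrying transiently transfected GAL4-UAS reporter units activated by chimeric NR-GAL4 fusions; activity scored as induction over DMSO.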
# [2] = molecular target: Estrogen receptor (Homo sapiens) (UniProt P03372); assay: ATG_ERa_TRANS: Attagene TRANS-FACTORIAL HepG2 Assay for human Estrogen Receptor alpha (ERa) (AID 2282970; active means hit-call score of the fitted dose curve at least 0.9, where 1 is the maximum); details: HepG2 Attagene TRANS ERa GAL4 reporter, mRNA
# In short: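 HepG2 cells transiently transfected with multiplexed GAL4-UAS reporter units read out chimeric NR-Gal4 activity. After 24 h compound exposure, reporter mRNA was quantified by RT-PCR, 6-FAM labeling, HpaI digestion and capillary electrophoresis, relative to DMSO.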
# [3] = CCTE_Deisenroth_AIME_384WELL_CTox_Inactive: Cytotoxicity Assessment (CTOX) in CCTE's 384-well Estrogen Receptor Transactivation Assay without AIME metabolic competence (metabolism negative), Deisenroth Lab (AID 2284039; active means hit-call score of the fitted dose curve at least 0.9, where 1 is the maximum;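 further: cell viability via live-cell protease substrate cleaved to fluorescent probe; cells exposed 24 h to medium preincubated 2 h with alginate-water beads without S9; loss of fluorescence signal means loss of viability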)
# In short: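 Fluorescent protease-substrate viability readout after 24 h exposure of VM7Luc4E2 cells to conditioned medium. Chemicals (0.002–200 uM) first sat 2 h over alginate-water beads, no S9. Data fitted bidirectionally, loss of signal meaning viability loss.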
# [4] = molecular target: rat Thyrotropin Releasing Hormone Receptor (TRH), Trhr (gene 25570) (UniProt Q01717); assay: NVS_GPCR_rTRH: NovaScreen (NVS) G Protein-Coupled Receptor Assay for rat Thyrotropin Releasing Hormone Receptor (TRH) (AID 2283329; active means hit-call score of the fitted dose curve at least 0.9, where 1 is the maximum;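 further: hit means lower bound tracer signal versus DMSO baseline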)
# In short: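 Competitive radioligand binding on rat forebrain membrane preparations, with filtration and scintillation readout after 4 h. Primary testing in duplicate at 25 uM; actives confirmed in concentration-response. DMSO defined baseline.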
# [5] = read-out: Vascular cell adhesion molecule 1 (VCAM1), VCAM1 (gene 7412); assay: BSK_MyoF_VCAM1: BioMAP Diversity Plus: MyoF Assay for Vascular cell adhesion molecule 1 (VCAM1) Biomarker Activity (AID 2284231); details: primary human lung fibroblasts
# In short: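 Primary human lung fibroblasts (BioMAP MyoF system) dosed with chemical, VCAM-1 measured by ELISA 24 hours later. Fitted in the positive direction against DMSO; parallel SRB staining assessed cytotoxicity.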
# [6] = read-out: Actin alpha 1 (ACTA1), ACTA1 (gene 58); assay: BSK_MyoF_ACTA1: BioMAP Diversity Plus: MyoF Assay for Actin alpha 1 (ACTA1) Biomarker Activity (AID 2284244); details: primary human lung fibroblasts
# In short: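 Human lung fibroblast (MyoF system) cultures dosed with test chemical; alpha-SMA measured by ELISA 24 h after dosing, normalized to DMSO control. Cytotoxicity tracked in parallel cultures by SRB total-protein staining.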
# [7] = read-out: Plasminogen activator inhibitor-1 (PAI1), SERPINE1 (gene 5054); assay: BSK_MyoF_PAI1: BioMAP Diversity Plus: MyoF Assay for Plasminogen activator inhibitor-1 (PAI1) Biomarker Activity (AID 2284256); details: primary human lung fibroblasts;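 on outcome: PAI-1 read 24 h after compound addition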
# In short: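 Primary human lung fibroblasts treated with chemical for 24 h; PAI-1 levels quantified by ELISA relative to DMSO. Cytotoxicity was assessed in parallel cultures by SRB total-protein staining (0.1% SRB after 10% TCA fixation, 560 nm).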
# [8] = read-out: Interleukin-8 (IL8), CXCL8 (gene 3576); assay: BSK_MyoF_IL8: BioMAP Diversity Plus: MyoF Assay for Interleukin-8 (IL8) Biomarker Activity (AID 2284261); details: primary human lung fibroblasts
# In short: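 Human lung fibroblast (MyoF system) cultures dosed for 24 h, then IL-8 measured by ELISA. Response taken relative to DMSO; parallel SRB total-protein staining for cytotoxicity.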
# [9] = BSK_MyoF_SRB: Viability Assessment in the BioMAP Diversity Plus: MyoF Assay (AID 2284267); details: primary human lung fibroblasts;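 further: total protein by SRB absorbance in parallel cultures as cytotoxicity measure; cells assessed 24 h after compound addition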
# In short: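 Human lung fibroblasts, 24 h after chemical dosing; total protein measured by 0.1% sulforhodamine B staining after 10% TCA fixation, read at 560 nm, fitted relative to DMSO baseline.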
# [10] = CEETOX_H295R_MTT_cell_viability: Viability Assessment in the CeeTox HT-H295R MTT Assay (AID 2283718);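 on AC50: curve fitted both ways so AC50 may mark viability loss or gain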
# In short: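 Human H295R adrenal cells, prestimulated 48 h with 10 uM forskolin, were exposed 48 h to chemicals in 0.1% DMSO. Viability was measured in the same wells by MTT (0.5 mg/ml, 4 h, 37 C), absorbance 570/650 nm, as percent of controls.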
# [11] = molecular target: Androgen receptor (Homo sapiens) (UniProt P10275); assay: ATG_AR_TRANS: Attagene TRANS-FACTORIAL HepG2 Assay for human Androgen Receptor (AR) (AID 2282973; active means hit-call score of the fitted dose curve at least 0.9, where 1 is the maximum); details: HepG2 Attagene TRANS-FACTORIAL AR reporter transcription
# In short: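 HepG2 cells transiently transfected with AR-Gal4 chimera and GAL4-UAS reporter units; chemical exposure 24 h. Reporter mRNA quantified by RT-PCR with fluorescent labelling and capillary electrophoresis; gain-of-signal fitted against DMSO.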
# [12] = molecular target: human Peripheral-type Benzodiazepine Receptor (PBR), TSPO (gene 706) (UniProt P30536); assay: NVS_MP_hPBR: NovaScreen (NVS) Membrane Protein Assay for human Peripheral-type Benzodiazepine Receptor (PBR) (AID 2283331; active means hit-call score of the fitted dose curve at least 0.9, where 1 is the maximum;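 further: hits reduce radioligand binding relative to DMSO baseline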)
# In short: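 Radioligand displacement on human colonic cell membranes, 1 h incubation; bound radioactivity by filtration and scintillation counting. Primary screen in duplicate at 25 uM single concentration, actives followed up in concentration series; loss of binding versus DMSO.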
# Chain of Estrogen receptor (Homo sapiens) (P03372 whole entry, looked up, the tested form may be a part): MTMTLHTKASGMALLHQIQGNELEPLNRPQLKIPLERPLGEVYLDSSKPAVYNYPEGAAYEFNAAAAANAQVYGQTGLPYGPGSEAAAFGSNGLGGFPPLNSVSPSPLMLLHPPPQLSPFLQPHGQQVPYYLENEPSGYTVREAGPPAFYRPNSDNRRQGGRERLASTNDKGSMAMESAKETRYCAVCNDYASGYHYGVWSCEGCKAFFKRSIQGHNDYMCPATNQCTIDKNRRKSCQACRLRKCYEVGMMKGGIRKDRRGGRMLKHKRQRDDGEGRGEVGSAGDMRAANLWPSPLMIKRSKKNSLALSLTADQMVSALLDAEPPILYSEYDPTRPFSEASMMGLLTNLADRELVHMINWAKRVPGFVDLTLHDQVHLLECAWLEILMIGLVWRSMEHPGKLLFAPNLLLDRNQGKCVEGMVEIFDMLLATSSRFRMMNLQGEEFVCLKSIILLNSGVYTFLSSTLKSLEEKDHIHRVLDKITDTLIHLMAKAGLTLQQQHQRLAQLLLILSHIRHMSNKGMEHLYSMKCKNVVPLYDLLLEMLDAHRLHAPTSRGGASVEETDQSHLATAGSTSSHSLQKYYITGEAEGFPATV
# Chain of Androgen receptor (Homo sapiens) (P10275 whole entry, looked up, the tested form may be a part): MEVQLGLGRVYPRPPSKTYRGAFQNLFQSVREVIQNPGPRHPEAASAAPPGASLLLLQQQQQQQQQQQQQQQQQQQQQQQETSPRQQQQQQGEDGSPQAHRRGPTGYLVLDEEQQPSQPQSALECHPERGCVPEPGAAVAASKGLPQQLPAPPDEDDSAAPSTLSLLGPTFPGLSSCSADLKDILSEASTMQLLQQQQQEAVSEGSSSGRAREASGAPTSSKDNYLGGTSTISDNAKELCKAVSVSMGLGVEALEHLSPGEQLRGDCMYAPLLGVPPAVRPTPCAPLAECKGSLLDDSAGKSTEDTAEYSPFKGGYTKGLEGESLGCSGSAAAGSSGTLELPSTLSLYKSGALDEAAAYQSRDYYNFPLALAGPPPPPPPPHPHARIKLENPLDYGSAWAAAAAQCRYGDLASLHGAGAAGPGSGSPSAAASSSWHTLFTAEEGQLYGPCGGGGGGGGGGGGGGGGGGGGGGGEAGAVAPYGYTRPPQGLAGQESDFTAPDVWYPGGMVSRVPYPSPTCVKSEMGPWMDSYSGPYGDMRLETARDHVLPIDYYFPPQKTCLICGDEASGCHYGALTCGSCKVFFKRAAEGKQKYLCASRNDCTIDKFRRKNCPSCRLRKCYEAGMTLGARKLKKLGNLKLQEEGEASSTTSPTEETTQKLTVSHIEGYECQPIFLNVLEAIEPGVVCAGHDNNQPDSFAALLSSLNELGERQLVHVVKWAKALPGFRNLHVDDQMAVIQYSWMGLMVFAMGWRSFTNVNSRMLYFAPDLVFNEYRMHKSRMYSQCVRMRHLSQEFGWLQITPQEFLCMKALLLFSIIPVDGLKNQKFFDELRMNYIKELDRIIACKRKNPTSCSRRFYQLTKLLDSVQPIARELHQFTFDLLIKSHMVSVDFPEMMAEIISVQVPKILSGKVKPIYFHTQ
# Chain of Glucocorticoid receptor (Homo sapiens) (P04150 whole entry, looked up, the tested form may be a part): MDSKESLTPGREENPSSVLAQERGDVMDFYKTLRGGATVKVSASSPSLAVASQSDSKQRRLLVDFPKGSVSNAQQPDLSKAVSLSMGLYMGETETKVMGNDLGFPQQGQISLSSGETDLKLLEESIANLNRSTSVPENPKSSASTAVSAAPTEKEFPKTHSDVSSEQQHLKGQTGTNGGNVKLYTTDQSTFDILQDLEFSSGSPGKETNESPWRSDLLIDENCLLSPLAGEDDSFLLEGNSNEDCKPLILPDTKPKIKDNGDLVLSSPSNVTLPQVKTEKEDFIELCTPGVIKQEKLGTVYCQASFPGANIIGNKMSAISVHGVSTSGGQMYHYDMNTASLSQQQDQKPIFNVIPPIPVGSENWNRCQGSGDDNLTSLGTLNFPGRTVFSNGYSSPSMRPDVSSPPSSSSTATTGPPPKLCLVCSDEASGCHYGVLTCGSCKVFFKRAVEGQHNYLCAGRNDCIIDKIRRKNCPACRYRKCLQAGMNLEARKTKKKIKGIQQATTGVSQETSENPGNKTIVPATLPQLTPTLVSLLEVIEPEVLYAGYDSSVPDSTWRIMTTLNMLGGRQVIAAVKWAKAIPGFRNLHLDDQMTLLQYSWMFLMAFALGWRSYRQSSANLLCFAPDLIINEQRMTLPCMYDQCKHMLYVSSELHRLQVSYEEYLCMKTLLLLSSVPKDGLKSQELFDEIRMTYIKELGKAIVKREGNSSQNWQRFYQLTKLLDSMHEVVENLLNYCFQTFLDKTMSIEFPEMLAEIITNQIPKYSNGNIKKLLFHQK
# Chain of human Peripheral-type Benzodiazepine Receptor (PBR), TSPO (gene 706) (P30536 whole entry, looked up): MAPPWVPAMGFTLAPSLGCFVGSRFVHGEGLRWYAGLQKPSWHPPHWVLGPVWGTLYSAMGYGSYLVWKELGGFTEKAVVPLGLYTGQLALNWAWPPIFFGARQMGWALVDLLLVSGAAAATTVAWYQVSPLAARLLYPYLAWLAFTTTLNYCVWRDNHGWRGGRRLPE
# Chain of rat Thyrotropin Releasing Hormone Receptor (TRH), Trhr (gene 25570) (Q01717 whole entry, looked up): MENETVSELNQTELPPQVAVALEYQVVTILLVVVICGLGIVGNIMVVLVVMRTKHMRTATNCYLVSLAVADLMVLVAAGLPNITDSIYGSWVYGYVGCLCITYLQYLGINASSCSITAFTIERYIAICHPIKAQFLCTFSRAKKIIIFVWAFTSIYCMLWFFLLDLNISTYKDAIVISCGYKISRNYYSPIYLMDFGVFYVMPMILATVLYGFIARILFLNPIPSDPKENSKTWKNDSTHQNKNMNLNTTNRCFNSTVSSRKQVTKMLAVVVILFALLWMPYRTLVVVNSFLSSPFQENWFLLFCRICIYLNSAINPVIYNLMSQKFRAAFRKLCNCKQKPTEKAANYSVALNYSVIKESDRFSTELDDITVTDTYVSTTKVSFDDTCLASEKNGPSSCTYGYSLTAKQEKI
compound,measurement,setting,value
CCOC(=O)C1OC1(C)c1ccccc1 (stereo unspecified),outcome,[1],inactive
CCN(CC)C(=S)S,outcome,[2],inactive
O=[N+]([O-])c1ccc(Cl)cc1,outcome,[3],inactive
BrCBr,outcome,[2],inactive
same,outcome,[1],inactive
O=S(=O)(O)OOS(=O)(=O)O,outcome,[4],inactive
same,outcome,[3],inactive
O=C1C=CC(=O)C=C1,AC50,[5],34 µM (active) and 29.6 µM (active)
same,AC50,[6],30.9 µM (active) and 20 µM (active)
same,AC50,[7],36.9 µM (active) and 26.8 µM (active)
same,AC50,[8],9.01 µM (active) and 4.78 µM (active)
same,AC50,[9],30.6 µM (active) and 29 µM (active)
CC(Cc1ccc(C(C)(C)C)cc1)CN1C[C@@H](C)O[C@@H](C)C1 (stereo partly specified),outcome,[1],inactive
same,AC50,[10],65.8 µM (active)
O=[N+]([O-])c1cc(C(F)(F)F)c(Cl)c([N+](=O)[O-])c1Cl,AC50,[2],14.6 µM (active)
CCC(C)c1cc([N+](=O)[O-])cc([N+](=O)[O-])c1OC(=O)C=C(C)C (stereo unspecified),outcome,[1],inactive
same,AC50,[5],3.66 µM (active)
same,AC50,[6],5.45 µM (active)
same,AC50,[7],11.6 µM (active)
same,AC50,[8],36.9 µM (active)
same,AC50,[9],20.8 µM (active)
CCC(C)(C)O,outcome,[1],inactive
COC(C)(C)CCC[C@H](C)C/C=C/C(C)=C/C(=O)OC(C)C,outcome,[11],inactive
same,AC50,[12],25 µM (active)
same,AC50,[5],27.1 µM (active)
same,AC50,[6],30.9 µM (active)
same,outcome,[7],inactive
same,outcome,[8],inactive
same,outcome,[9],inactive
CNC(=O)Oc1cc(C)c(SC)c(C)c1,AC50,[2],8.61 µM (active)
same,outcome,[11],inactive
same,outcome,[1],inactive
same,outcome,[10],inactive
same,outcome,[5],inactive
same,outcome,[6],inactive
same,outcome,[7],inactive
same,outcome,[8],inactive
same,outcome,[9],inactive
Nc1ccccc1C(=O)Oc1ccc2ccccc2c1,AC50,[2],12.8 µM (active)
same,outcome,[11],inactive
CCc1cc(C)cc(CC)c1-c1c(OC(=O)C(C)(C)C)n2n(c1=O)CCOCC2,outcome,[12],inactive
same,outcome,[5],inactive
same,AC50,[6],20 µM (active)
same,outcome,[7],inactive
same,outcome,[8],inactive
same,outcome,[9],inactive
